# Sfp PPTase inh: qHTS Assay for Inhibitors of Bacillus subtilis Sfp phosphopantetheinyl transferase (PPTase) | Biochemical Sfp PPTase activity, qHTS | 4'-phosphopantetheinyl transferase ffp (Bacillus subtilis), Q9F4F7 | 310,000 compounds, 3.5% hits | Potency, µM, for the others: largest response in the series, negative = inhibition, hits mostly inhibitors;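 further: the enzyme is Sfp with the accession as filed and its product quenches rhodamine fluorescence; potency means the concentration at half of the fitted maximal effect; 0% = enzyme reaction without inhibitor and -100% = no enzyme wells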
#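 With Hepes-Na pH 7.6 buffer containing 10 mM MgCl2, Sfp (15 nM) modified BHQ-2-YbbR (12.5 uM) using rhodamine-CoA (5 uM). Two reads 30 minutes apart at 525/598 nm yielded each well's rate.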
# G9a inh: qHTS Assay for Inhibitors of Histone Lysine Methyltransferase G9a. Histone-lysine N-methyltransferase EHMT2 (Homo sapiens), Q96KQ7. Potency, µM (doses to about 102 µM), inactives show top-dose activity, negative = inhibition, hits mostly inhibitors. G9a H3K9 monomethylation, AlphaScreen, 2 h. 350,000 compounds, 8.8% hits; further: potency means the concentration at half of the fitted maximal effect; nearly all actives have a fitted effect of over 75% in size
# Target sequence (Q96KQ7 913-1193 limits assumed): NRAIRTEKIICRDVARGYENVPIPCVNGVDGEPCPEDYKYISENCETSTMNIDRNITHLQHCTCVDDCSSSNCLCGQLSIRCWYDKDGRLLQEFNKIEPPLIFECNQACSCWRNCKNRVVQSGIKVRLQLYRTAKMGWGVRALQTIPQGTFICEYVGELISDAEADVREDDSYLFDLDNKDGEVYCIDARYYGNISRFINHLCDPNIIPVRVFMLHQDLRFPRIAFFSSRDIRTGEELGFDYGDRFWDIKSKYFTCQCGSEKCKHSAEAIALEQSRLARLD
#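 Enzyme 20 nM + cpd, 15 min RT; add b-H3K9 pep 500 nM / SAM 20 uM; 2 h RT; anti-H3K9me1 Ab 0.5 ug/mL + SA donor / anti-rabbit acceptor beads 20 ug/mL each, 10 min; AlphaScreen read.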
# FBPA coupling cs: qHTS Assay for Inhibitors of Fructose-1,6-bisphosphate Aldolase from Giardia Lamblia: Coupling assay counterscreen; coupling enzyme system counterscreen, AmpLite Red fluorescence; activity change, negative = inhibition, % at 58.2 µM, hits read low; 290,000 compounds, 0.67% hits; in the data active means activity change below about -30%
#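 Activity here indicates interference with the coupling reaction, not aldolase inhibition. Compounds at 57.5 uM final met coupling enzymes for 10 min at RT; substrate and AmpLite Red detection followed, with a 525/598 nm fluorescence read after 20 min.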
# Tau fibril FP: qHTS for Inhibitors of Tau Fibril Formation, Fluorescence Polarization; Microtubule-associated protein tau (Homo sapiens), P10636; K18 P301L tau heparin fibrillization, Alexa594 FP, 6 h; Potency, µM (highest dose often 57.7 µM), inactives show top-dose activity, negative = inhibition, hits mostly inhibitors; 280,000 compounds, 0.39% hits; AID 1468, 2008; further: potency means the concentration at half of the fitted maximal effect; nearly all actives have a fitted effect of over 55% in size
# Target sequence (P10636 561-689 P618L limits assumed): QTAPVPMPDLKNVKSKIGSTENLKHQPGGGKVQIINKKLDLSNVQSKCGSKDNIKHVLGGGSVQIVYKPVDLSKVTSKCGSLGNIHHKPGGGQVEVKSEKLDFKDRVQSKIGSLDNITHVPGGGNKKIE
#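 Recombinant K18 P301L […], labeled with Alexa 594 at 0.24 uM over 15 uM unlabeled; heparin inducer 20 uM final; 37 C, 6 hr; FP endpoint.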
# Tau fluor cs: Counterscreen qHTS for Inhibitors of Tau Fibril Formation, Fluorescence Polarization; AID 1463, 2008; tau K18 P301L Alexa594 fluorescence, heparin fibrillization; 280,000 compounds, 0.93% hits; Potency, µM (titrated, usually from 57.7 µM), inactives show at the top dose activity change, negative = decrease; further: potency means the concentration at half of the fitted maximal effect; nearly all actives have a fitted effect of over 55% in size
#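 Human tau K18 P301L (15 uM unlabeled, 0.24 uM Alexa 594-labeled) in 100 mM sodium acetate pH 7 with 20 uM heparin, 6 hr at 37 C. ThT 30 uM added, 1 hr ambient; Alexa 594 FP and total fluorescence read at 555/632 nm.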
# Tau fibril ThT: qHTS for Inhibitors of Tau Fibril Formation, Thioflavin T Binding | Microtubule-associated protein tau (Homo sapiens), P10636 | recombinant tau K18 P301L (four-repeat tau fragment), heparin-induced fibrillization, ThT fluorescence | Potency, µM (series often up to 57.4 µM), for inactives: top-dose activity, negative = inhibition, most hits filed as inhibitors | 270,000 compounds, 2.1% hits; further: potency means the concentration at half of the fitted maximal effect; nearly all actives have a fitted effect of over 55% in size
#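 Tau K18 P301L fragment (15 uM unlabeled plus 0.24 uM Alexa 594-labeled) in 100 mM sodium acetate pH 7 with compound, fibrillization induced by 20 uM heparin for 6 hr at 37 C. Thioflavin T (30 uM) added, fluorescence read after 1 hr (ex 450, em 510 nm).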
# Numbers without * were called inactive; ? = inconclusive; / = not tested or not shown; [ ] = another dose, or the depositor's remark. Shown are actives, neighbours in structure and some others; about 11% of the full set was active somewhere. Unless noted, the call rests on the fitted dose curve; in most records, active means well fitted curve in the direction sought with a large enough effect; inconclusive means small, poorly fitted or top-dose-only effect, or another doubt; inactive means no such curve, though single readings can be large; an effect the other way counts as inactive or inconclusive. Unless noted, on the % scale 0 is the no-effect control and ±100 the full control effect.
SMILES,Sfp PPTase inh,G9a inh,FBPA coupling cs,Tau fibril FP,Tau fluor cs,Tau fibril ThT
Cc1c(/C(O)=C2/C(=O)C(=O)N(Cc3cccnc3)C2c2ccccn2)cnn1-c1ccccc1 (centres undefined),0.9%,31.6µM*,9.5,-2.5%,0.5%,1.7%
Cc1[nH]nc2c1C(c1ccc(-c3ccccc3C#N)o1)C(C#N)=C(N)O2 (centres undefined),22.4µM*,20µM*,-23.6,-0.8%,-28.6%,15.8µM*
CCCCNc1cc(C)nc(NCc2ccccc2)n1,-15.0%,-17.2%,0.3,-3.2%,-21.2%,-11.2%
COc1c(O)c(O)cc2c1oc1c3ccccc3oc(=O)c21,?,/,-14.4,?,10µM*[quencher],7.94µM*
Cc1cc(Nc2cccc(F)c2)nc(NCc2ccccc2)n1,56.2µM*,4.9%[59 µM],-5.6,?,15.8µM*[quencher],0.5%
Cc1ccc(CNC(=O)CSc2nnc(CNC(=O)c3ccccc3)o2)cc1,11.8%,/,-0.3,/,/,/
Cc1cc(NS(=O)(=O)c2ccc(NC(=O)CN3C(=O)NC(C)(c4ccccc4)C3=O)cc2)nc(C)n1 (centres undefined),/,14.1µM*,/,/,/,/
Cc1ccc(C(=O)O)cc1-c1ccc(C=C2C(=O)c3ccccc3C2=O)o1,-4.1%,17.8µM*,-1.7,-14.5%,-15.5%,?
Cc1cc(N2CCN(C)CC2)nc2ccc(NC(=O)Nc3ccccc3Br)cc12,/,?,/,?,12.6µM*[quencher],12.6µM*
CO[C@H]1COC(=O)[C@H](C)NC(=O)C/C=C\[C@@H](C)[C@H](OC)COC(=O)C/C=C\[C@@H]1C,5.2%,/,2.2,-13.5%[11.6 µM],-2.8%[11.6 µM],-5.5%[11.5 µM]
COc1ccc(N=C(C)C2=C(O)COC2=O)cc1,7.0%,6.31µM*,-1.5,1.2%,-1.4%,-6.7%
COc1ccc(CC(=O)NNC(=O)c2nn(Cc3ccccc3)c(=O)c3ccccc23)cc1OC,-2.9%,16.8%,5.9,-5.5%,-15.5%,-11.1%
CCn1cc(CN2CCC(n3nccc3NC(=O)c3cccc(F)c3)CC2)cn1,22.6%,28.9%,/,/,/,/
CCN(CC)CCC(c1ccc(N(C)C)cc1)c1c(OC)cc(OC)c2c(-c3ccccc3)cc(=O)oc12 (centres undefined),56.2µM*,?,0.3,3.1%,-8.8%,-10.4%
CCc1ccc(NC(=O)N(CCN2CCOCC2)Cc2ccc3c(c2)CCCN3CC)cc1,?,31.6µM*,-13.5,-0.7%,-8.2%,-2.9%
CCN(CC)C(=O)c1cc(Cl)ccn1,44.7µM*,11.2µM*,0.6,-12.6%,0.7%,?
Nn1c(SCC(=O)Nc2ccc(OC(F)F)cc2)nnc1-c1ccco1,/,4.0%,/,/,/,/
O=S(=O)(Nc1ccc(-c2csc(-c3ccccc3)n2)cc1)c1ccccc1,7.3%,20.7%[59 µM],0.2,?,?,0.9%
COc1cc(C(=O)Nc2sc3c(c2C#N)CCN(C(C)=O)C3)cc(OC)c1OC,12.5%,-8.0%[59 µM],-10.9,8.6%,-5.7%,?
Cc1ccc(NC(=O)CNc2cc(S(=O)(=O)N3CCOCC3)ccc2NCC2CCCO2)cc1F (centres undefined),13.0%,44.7µM*,/,/,/,/
COc1ccc(OCC(=O)NCC2(N3CCN(C)CC3)CCCCC2)cc1,/,-6.6%[59 µM],/,-2.3%,1.5%,1.6%
O=C(Cc1cccs1)N/N=C/c1ccccn1,?,1.41µM*,0.6,-9.5%,-8.2%,-12.4%
CCc1ccc(NC(=O)CSc2nnc(-c3cc4occc4n3C)n2-c2ccccc2C)cc1,/,-40.2%[59 µM],/,-8.3%,-17.8%,-3.2%
